According to the supplement of paper PMC7411054:
Structures can show the parent of a compound that is named as a salt.

Columns and labels:
Conditions in all cases: treatment time: 24 h
A549-ACTB-RAB5A [1] = test: lowest phenotypically active concentration; higher = less potent
Method in brief: (§1)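 Live-cell features were measured per well and normalised to solvent control wells after fifteen gene-edited A549, HepG2 and WPMY1 reporter lines had been treated for 24 h at 0.3, 1, 3 or 9 µM in four wells each. A condition was deviating when ≥3 of 4 wells sat beyond the 95th percentile of control Euclidean distances. It was reproducible when the median replicate Pearson correlation exceeded the 95th percentile of non-replicates. Phenotypic activity demanded both.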

A549-CANX-COX4 [2] = test: as above
Method in brief: as §1

A549-GM130-SQSTM1 [3] = test: as above
Method in brief: as §1

A549-TP53BP1-CLTA [4] = test: as above
Method in brief: as §1

A549-TUBA1B-RELA [5] = test: as above
Method in brief: as §1

A549-ACTB-RAB5A [6] = test: phenotypically active (imaging signature differs from DMSO and reproducible) at any of 0.3-9 uM (binary (1 = active, 0 = inactive)); higher = active
Method in brief: as §1

A549-CANX-COX4 [7] = test: as above
Method in brief: as §1

A549-GM130-SQSTM1 [8] = test: as above
Method in brief: as §1

A549-TP53BP1-CLTA [9] = test: as above
Method in brief: as §1

A549-TUBA1B-RELA [10] = test: as above
Method in brief: as §1

HepG2-ACTB-RAB5A = test: as above
Method in brief: as §1

HepG2-CANX-COX4 = test: as above
Method in brief: as §1

HepG2-GM130-SQSTM1 = test: as above
Method in brief: as §1

HepG2-TP53BP1-CLTA = test: as above
Method in brief: as §1

HepG2-TUBA1B-RELA = test: as above
Method in brief: as §1

WPMY1-ACTB-RAB5A = test: as above
Method in brief: as §1

WPMY1-CANX-COX4 = test: as above
Method in brief: as §1

WPMY1-GM130-SQSTM1 = test: as above
Method in brief: as §1

WPMY1-TP53BP1-CLTA = test: as above
Method in brief: as §1

WPMY1-TUBA1B-RELA = test: as above
Method in brief: as §1

Compound | lowest phenotypically active concentration (A549-ACTB-RAB5A [1]) [µM] | lowest phenotypically active concentration (A549-CANX-COX4 [2]) [µM] | lowest phenotypically active concentration (A549-GM130-SQSTM1 [3]) [µM] | lowest phenotypically active concentration (A549-TP53BP1-CLTA [4]) [µM] | lowest phenotypically active concentration (A549-TUBA1B-RELA [5]) [µM] | phenotypically active (A549-ACTB-RAB5A [6]) | phenotypically active (A549-CANX-COX4 [7]) | phenotypically active (A549-GM130-SQSTM1 [8]) | phenotypically active (A549-TP53BP1-CLTA [9]) | phenotypically active (A549-TUBA1B-RELA [10]) | phenotypically active (HepG2-ACTB-RAB5A) | phenotypically active (HepG2-CANX-COX4) | phenotypically active (HepG2-GM130-SQSTM1) | phenotypically active (HepG2-TP53BP1-CLTA) | phenotypically active (HepG2-TUBA1B-RELA) | phenotypically active (WPMY1-ACTB-RAB5A) | phenotypically active (WPMY1-CANX-COX4) | phenotypically active (WPMY1-GM130-SQSTM1) | phenotypically active (WPMY1-TP53BP1-CLTA) | phenotypically active (WPMY1-TUBA1B-RELA)
COc1cc(/C=C/C(=O)N2CCC=CC2=O)cc(OC)c1OC [Piperlongumine] | 3 | 9 | 3 | 9 | 9 | 1 (active) | 1 (active) | 1 (active) | 1 (active) | 1 (active) | 1 (active) | 1 (active) | 1 (active) | 1 (active) | 1 (active) | 1 (active) | 1 (active) | 1 (active) | 1 (active) | 1 (active)
CN1c2ccccc2C(=O)N2CCc3c([nH]c4ccccc34)[C@H]21 [Evodiamine] | 1 | 1 | 1 | 3 | 1 | 1 (active) | 1 (active) | 1 (active) | 1 (active) | 1 (active) | 1 (active) | 1 (active) | 1 (active) | 1 (active) | 1 (active) | 1 (active) | 1 (active) | 1 (active) | 1 (active) | 1 (active)
CN[C@H]1CC[C@@H](c2ccc(Cl)c(Cl)c2)c2ccccc21 [sertraline] | 1 | 9 | 3 | 9 | 1 | 1 (active) | 1 (active) | 1 (active) | 1 (active) | 1 (active) | 1 (active) | 1 (active) | 1 (active) | 1 (active) | 1 (active) | 1 (active) | 1 (active) | 1 (active) | 1 (active) | 1 (active)
C[C@H]1[C@H]2CC[C@H]3[C@@H]4CC=C5C[C@@H](N(C)C)CC[C@]5(C)[C@H]4CC[C@]23CN1C [Conessine] | 1 | 9 | 1 | 3 | 1 | 1 (active) | 1 (active) | 1 (active) | 1 (active) | 1 (active) | 1 (active) | 1 (active) | 1 (active) | 1 (active) | 1 (active) | 1 (active) | 1 (active) | 1 (active) | 1 (active) | 1 (active)
CCC(=O)N1CCN(c2ccc(-n3c(=O)ccc4cnc5ccc(-c6cnc7ccccc7c6)cc5c43)cc2C(F)(F)F)CC1 [Torin 1] | ≤ 0.3 | ≤ 0.3 | ≤ 0.3 | ≤ 0.3 | ≤ 0.3 | 1 (active) | 1 (active) | 1 (active) | 1 (active) | 1 (active) | 1 (active) | 1 (active) | 1 (active) | 1 (active) | 1 (active) | 1 (active) | 1 (active) | 1 (active) | 1 (active) | 1 (active)
CC[C@@H](N)CNc1ccnc(-c2cc(-c3cnn(C)c3)ccc2O)n1 | 1 | 3 | 1 | 1 | 1 | 1 (active) | 1 (active) | 1 (active) | 1 (active) | 1 (active) | 1 (active) | 1 (active) | 1 (active) | 1 (active) | 1 (active) | 1 (active) | 1 (active) | 1 (active) | 1 (active) | 1 (active)
Cc1cc(C)cc(C(=O)NOCCCCCC(=O)NO)c1 | ≤ 0.3 | ≤ 0.3 | ≤ 0.3 | 1 | ≤ 0.3 | 1 (active) | 1 (active) | 1 (active) | 1 (active) | 1 (active) | 1 (active) | 1 (active) | 1 (active) | 1 (active) | 1 (active) | 1 (active) | 1 (active) | 1 (active) | 1 (active) | 1 (active)
CN1CCC(=C2c3ccccc3CC(=O)c3sccc32)CC1 [ketotifen] | 9 | 9 | 9 | 9 | 9 | 1 (active) | 1 (active) | 1 (active) | 1 (active) | 1 (active) | 1 (active) | 1 (active) | 1 (active) | 1 (active) | 1 (active) | 1 (active) | 1 (active) | 1 (active) | 1 (active) | 1 (active)
Cc1c[nH]c2nccc(Oc3c(F)cc(Nc4cc(Cl)nc(N)n4)cc3F)c12 | ≤ 0.3 | ≤ 0.3 | ≤ 0.3 | ≤ 0.3 | 1 | 1 (active) | 1 (active) | 1 (active) | 1 (active) | 1 (active) | 1 (active) | 1 (active) | 1 (active) | 1 (active) | 1 (active) | 1 (active) | 1 (active) | 1 (active) | 1 (active) | 1 (active)
Cc1c(C(=O)N2CCOc3ccc(-c4ccc(N)nc4)cc3C2)ccc(S(C)(=O)=O)c1F | 1 | 3 | 3 | 3 | 1 | 1 (active) | 1 (active) | 1 (active) | 1 (active) | 1 (active) | 1 (active) | 1 (active) | 1 (active) | 1 (active) | 1 (active) | 1 (active) | 1 (active) | 1 (active) | 1 (active) | 1 (active)
CN(C)c1ccc(C(=O)NCCCCCCC(=O)NO)cc1 | ≤ 0.3 | ≤ 0.3 | 1 | ≤ 0.3 | ≤ 0.3 | 1 (active) | 1 (active) | 1 (active) | 1 (active) | 1 (active) | 1 (active) | 1 (active) | 1 (active) | 1 (active) | 1 (active) | 1 (active) | 1 (active) | 1 (active) | 1 (active) | 1 (active)
COc1ccccc1-c1c[nH]c2ncc(-c3cncc(C(=O)N(C)C)c3)cc12 | ≤ 0.3 | 1 | ≤ 0.3 | ≤ 0.3 | ≤ 0.3 | 1 (active) | 1 (active) | 1 (active) | 1 (active) | 1 (active) | 1 (active) | 1 (active) | 1 (active) | 1 (active) | 1 (active) | 1 (active) | 1 (active) | 1 (active) | 1 (active) | 1 (active)
Cc1noc(C)c1-c1cc(O)cc(C(O)c2ccccc2)c1 (stereo not given) | 1 | 9 | 3 | 3 | 3 | 1 (active) | 1 (active) | 1 (active) | 1 (active) | 1 (active) | 1 (active) | 1 (active) | 1 (active) | 1 (active) | 1 (active) | 1 (active) | 1 (active) | 1 (active) | 1 (active) | 1 (active)
Nc1ccn([C@@H]2O[C@H](CO)[C@@H](O)[C@@H]2O)c(=O)n1 [cytarabine] | ≤ 0.3 | ≤ 0.3 | ≤ 0.3 | ≤ 0.3 | ≤ 0.3 | 1 (active) | 1 (active) | 1 (active) | 1 (active) | 1 (active) | 1 (active) | 1 (active) | 1 (active) | 1 (active) | 1 (active) | 1 (active) | 1 (active) | 1 (active) | 1 (active) | 1 (active)
C[C@@H](N)[C@H]1CC[C@H](C(=O)Nc2ccncc2)CC1 | 3 | 9 | 9 | 3 | 9 | 1 (active) | 1 (active) | 1 (active) | 1 (active) | 1 (active) | 1 (active) | 1 (active) | 1 (active) | 1 (active) | 1 (active) | 1 (active) | 1 (active) | 1 (active) | 1 (active) | 1 (active)
CCCCCCCCCCCCCCCC[n+]1ccn(Cc2ccccc2)c1C | 1 | ≤ 0.3 | ≤ 0.3 | 1 | 1 | 1 (active) | 1 (active) | 1 (active) | 1 (active) | 1 (active) | 1 (active) | 1 (active) | 1 (active) | 1 (active) | 1 (active) | 1 (active) | 1 (active) | 1 (active) | 1 (active) | 1 (active)
C=CC(=O)Nc1cccc(CN2C(=O)N(c3c(Cl)c(OC)cc(OC)c3Cl)Cc3cnc(NCCCCN(CC)CC)nc32)c1 [FIIN 1 hydrochloride] | ≤ 0.3 | 3 | ≤ 0.3 | 3 | 1 | 1 (active) | 1 (active) | 1 (active) | 1 (active) | 1 (active) | 1 (active) | 1 (active) | 1 (active) | 1 (active) | 1 (active) | 1 (active) | 1 (active) | 1 (active) | 1 (active) | 1 (active)
